According to PubChem BioAssay (NCI):
About 83,000 compounds went through this panel and 20% of them were active in at least one assay; those are over-represented in the sample as a whole.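 Percent growth is the endpoint: 0 to 100 indicates growth inhibition (40 means 60% inhibition), 0 means no net growth, and negative values indicate cell death.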 Activity calls are given as the source filed them. The calls were made as follows: active = growth percent below 10; inactive = the rest.

What was measured:
Experiment in all cases: NCI-60 one-dose screen, 48 h (100 = growth as untreated, 0 = no growth, -100 = all killed)
Settings in all cases: 10 µM unless noted
T-47D breast = tested on: T-47D breast
BT-549 breast = tested on: BT-549 breast
MDA-MB-435 melanoma = tested on: MDA-MB-435 melanoma
SW-620 colon = tested on: SW-620 colon
MCF7 breast = tested on: MCF7 breast
HCT-116 colon = tested on: HCT-116 colon
HCC-2998 colon = tested on: HCC-2998 colon
KM12 colon = tested on: KM12 colon

Measured: growth

O=C1/C(=C/c2cccc(OCc3ccccc3)c2)Oc2cc(OCCN3CCCCC3)ccc21
inactive: T-47D breast 89.9% | BT-549 breast 75.6% | MDA-MB-435 melanoma 85.4% | SW-620 colon 67.3% | MCF7 breast 50.7% | HCT-116 colon 52.8% | HCC-2998 colon 93.3% | KM12 colon 67.9%

C#C[C@]1(O)CC[C@H]2[C@@H]3CC=C4c5nc(Nc6ncccn6)sc5CC[C@]4(C)[C@H]3CC[C@@]21C
inactive: T-47D breast 40% | BT-549 breast 19.5% | MDA-MB-435 melanoma 50.5% | SW-620 colon 60.4% | MCF7 breast 59.7% | HCT-116 colon 22.3% | HCC-2998 colon 88.3% | KM12 colon 48.5%

C=C(C)[C@@H]1CC[C@]2(c3ncc(C)o3)CC[C@]3(C)[C@H](CC[C@@H]4[C@@](C)(CCC#N)[C@H](C(=C)C)CC[C@]43C)[C@@H]12
active: T-47D breast -73.4% [100 µM] | BT-549 breast -76% [100 µM] | MDA-MB-435 melanoma -84.6% [100 µM] | SW-620 colon -70% [100 µM] | MCF7 breast -73.3% [100 µM] | HCT-116 colon -81.8% [100 µM] | HCC-2998 colon -80.9% [100 µM] | KM12 colon -75.1% [100 µM]

CC(C)(C)c1cc(C(=O)Nc2ccccc2C(=O)NCCN)cc(C(C)(C)C)c1
active: T-47D breast -14.6% | MDA-MB-435 melanoma -73.3% | SW-620 colon -56.8% | MCF7 breast -63.1% | HCT-116 colon -94.7% | HCC-2998 colon -59.1% | KM12 colon -62.2%
inactive: BT-549 breast 99.2%

COc1cc(NCc2cn(-c3ccc(C(=O)O)cc3)nc2-c2ccc(C(=O)O)cc2)cc(OC)c1OC
inactive: T-47D breast 93.7% | BT-549 breast 96.2% | MDA-MB-435 melanoma 102% | SW-620 colon 92% | MCF7 breast 93.3% | HCT-116 colon 97.5% | HCC-2998 colon 104% | KM12 colon 100%

CCN1CCN(CC(=O)Nc2nc3ccc(NCc4ccc(Cl)cc4)cc3s2)CC1
inactive: T-47D breast 50.6% | BT-549 breast 76.4% | SW-620 colon 22% | MCF7 breast 33.6% | HCT-116 colon 12.6% | HCC-2998 colon 82.1% | KM12 colon 59.9%
active: MDA-MB-435 melanoma -10.6%

C[C@@H]1C[C@H]2C(=O)O[C@@H](C)[C@H](NC(=O)[C@H](Cc3cc(F)cc(F)c3)NC(=O)Nc3ccc(Cl)cc3F)C(=O)N3C[C@H](O)C[C@H]3C(=O)N3CCN(C)C[C@H]3C(=O)N[C@@H](C)C(=O)N2C1
inactive: T-47D breast 19.2% | BT-549 breast 14.9% | MDA-MB-435 melanoma 22.3% | SW-620 colon 42% | MCF7 breast 23% | HCC-2998 colon 32.8% | KM12 colon 41.2%
active: HCT-116 colon 8.85%

CCCN1CC(c2ccc(OC)c(OC)c2)=C(c2cn(C(=O)OCC)c3ccccc23)C1=O
inactive: T-47D breast 36.5% | BT-549 breast 58.6% | SW-620 colon 31.5% | MCF7 breast 20.4% | HCT-116 colon 21% | HCC-2998 colon 78.3% | KM12 colon 32.3%
active: MDA-MB-435 melanoma -10.5%

COc1ccc(OC)c(NC=O)c1
inactive: T-47D breast 101% | BT-549 breast 109% | MDA-MB-435 melanoma 104% | SW-620 colon 105% | MCF7 breast 96.4% | HCT-116 colon 101% | HCC-2998 colon 103% | KM12 colon 109%

C#C[C@]1(O)CC[C@H]2[C@@H]3CC=C4c5nc(Nc6ccc(OC)cc6OC)sc5CC[C@]4(C)[C@H]3CC[C@@]21C
inactive: T-47D breast 22.3% | HCC-2998 colon 29.8%
active: BT-549 breast -16.7% | MDA-MB-435 melanoma -4.22% | SW-620 colon -12.8% | MCF7 breast 4.51% | HCT-116 colon -21.1% | KM12 colon -50.4%
